Records with an inconclusive call do not appear. Calls of active or inactive are those of the source. Unless noted, calls follow the shape of the dose curve; as a rule, active = well fitted curve in the direction sought with a large enough effect; inconclusive = small, poorly fitted or top-dose-only effect, or another doubt; inactive = no such curve, though single readings can be large; an effect the other way counts as inactive or inconclusive.
What was measured:
[1] = AP1 Signaling Pathway (AID 357; active = well fitted curve in either direction with a large enough effect, not every such curve was filed as active;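 also: ME-180 reporter cells stimulated with EGF at its EC50 level; % is scaled to controls: 0 for no effect and ±100 for the full control effect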); conditions: ME-180 AP-1-bla reporter, EGF-induced, beta-lactamase ratio, 5 h; at 17.2 µM (top of the series) unless noted
In short: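 Modulation of EGF-driven AP-1 transcription was assessed with a beta-lactamase reporter in ME-180 cells. Compound and EC50 EGF were co-incubated 5 hours at 37 °C before 2.5-hour CCF4 loading at room temperature and dual-emission reading.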

[2] = NFAT Signaling Pathway (AID 444; active = well fitted curve in either direction with a large enough effect, not every such curve was filed as active;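 also: carbachol stimulus at about its EC50 of 1 µM final; % is scaled to controls: 0 for no effect and ±100 for the full control effect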); conditions: Jurkat NFAT-bla M1, carbachol, beta-lactamase ratio, 5 h; at 17.2 µM (top of the series) unless noted
In short: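 Jurkat cells with NFAT-driven β-lactamase reporter and co-expressed M1 receptor, stimulated with carbachol (final 1 uM, ~EC50), compound titration, 5 h at 37 °C. CCF4 loaded 1 h at RT; 460/530 nm ratio gave %activity and AC50.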

[3] = Stat Signaling Pathway (AID 446; active = well fitted curve in either direction with a large enough effect, not every such curve was filed as active;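 also: ME-180 cervical cancer cells given 40 pM IL-6 alongside compound; SIE-controlled beta-lactamase reporter measured as 460/530 nm FRET emission ratio; % is scaled to controls: 0 for no effect and ±100 for the full control effect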)
In short: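 Reporter line: ME-180 cervical carcinoma, SIE-beta-lactamase. Treatment: compound with 40 pM IL-6, 5 hrs, 37 C, in low-serum OPTI-MEM with 10 mM HEPES pH 7.3. Detection: 460/530 nm fluorescence.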

[4] = target: Glucocorticoid receptor (Homo sapiens) (UniProt P04150); assay: GR-GFP Redistribution (AID 450;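 active = compounds whose dose series gives a full or clear partial fitted curve of increased nuclear translocation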; also: potency is read from the fitted curve at half-maximal effect); conditions: U2OS GR-GFP nuclear translocation, laser cytometry, 2 h
[5] = target: Glucocorticoid receptor (Homo sapiens) (UniProt P04150); assay: GR-EFC Redistribution (AID 451; calls by dose curve; also: potency is read from the fitted curve at half-maximal effect); conditions: CHO-K1 GR-EFC translocation, beta-gal luminescence, 2 h
In short: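 CHO-K1 cells expressing nuclear EA and GR-ED fragments of b-gal; compounds titrated up to 46 uM final, 2 h at 37 C. GR nuclear translocation read as complemented b-gal luminescence after 1 h RT detection.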

[6] = target: Mitogen-activated protein kinase 10 (Mus musculus) (UniProt Q61831); assay: JNK3 AlphaScreen Assay (AID 530; active = well fitted curve in either direction with a large enough effect, not every such curve was filed as active;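 also: kinase came from lysate of stimulated human HepG2 cells; signal reports phosphorylation of biotinylated GST-cJun 1-79 at Ser73 with 10 µM ATP; % is scaled to controls: 0 for no effect and ±100 for the full control effect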)
In short: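 qHTS format: compounds tested as titrations against IL-1beta/TNF-alpha-activated HepG2 lysate JNK3 with biotin-GST-cJun substrate and 10 uM ATP at room temperature. Loss of anti-phospho-cJun AlphaScreen signal indicates inhibition.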

[7] = target: 3',5'-cyclic-AMP phosphodiesterase 4B (Homo sapiens) (UniProt Q07343); assay: qHTS Assay for Inhibitors of PDE-IV (AID 607; active = well fitted activation curve with a large enough effect in the main read-out, with a control signal flat, not every such curve was filed as active; also: % of control where 0% means no effect)
In short: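 Cell-based read-out of cAMP via a modified cyclic nucleotide-gated channel and membrane potential dye (535/590 nm) in HEK293 cells expressing PDE4 endogenously. Compounds tested up to 22.9 uM final; 100 uM RO 20-1724 reference.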

[8] = target: Cytochrome P450 3A4 (Homo sapiens) (UniProt P08684); assay: qHTS Assay for Activators of Cytochrome P450 3A4 (AID 885); also: nearly all actives have a fitted effect of over 65% in size
In short: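 Signal was normalized against complete inhibition by 57 uM ketoconazole. The reaction used 20nM CYP3A4 with 25uM Luciferin-PPXE, 10-min compound preincubation and a 60-min NADPH-supported step at RT.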

[9] = target: ATP-dependent 6-phosphofructokinase (Trypanosoma brucei brucei) (UniProt O15648); assay: qHTS Assay to Find Inhibitors of T. brucei phosphofructokinase: hit validation (AID 492961); also: % is scaled to controls: 0 for no effect and ±100 for the full control effect
In short: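 Luminescence from ADP-Glo reports ADP generated as T. brucei PFK (1.25 nM) phosphorylates 0.5 mM fructose-6-phosphate using 0.1 mM ATP. Reactions ran 45 min at room temperature, pH 8.0.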

[10] = target: Ubiquitin carboxyl-terminal hydrolase 1 (Homo sapiens) (UniProt O94782); assay: Inhibitors of USP1/UAF1: Pilot qHTS (AID 504865);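 also: rhodamine fluorescence freed from ubiquitin-rhodamine substrate followed over time; top concentration of the series differs between compounds; % is scaled to controls: 0 for no effect and ±100 for the full control effect; nearly all actives have a fitted effect of over 35% in size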
In short: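 Kinetic fluorescence assay: 1nM USP1/UAF1, 15 min compound preincubation, then 150nM Ub-Rho; 480/540 nm.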

[11] = target: Luciferin 4-monooxygenase (Photinus pyralis) (UniProt P08659); assay: Biochemical firefly luciferase enzyme assay for NPC (AID 624030);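 also: purified P. pyralis luciferase at 10 nM with luciferin and ATP substrate; 0% = DMSO and -100% = full luciferase inhibition by PTC124 control; nearly all actives have a fitted effect of over 70% in size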
In short: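 Purified P. pyralis luciferase at 10 nM in 50 mM Tris Acetate (final), luminescence read within 5 minutes of enzyme addition to compounds. Activity normalised to PTC124 versus DMSO; concentration-response curves classed by r2, magnitude and activity.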

[12] = S16 Schwann cell viability assay (CellTiter-Glo assay) (AID 624031);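 also: native untransfected S16 rat Schwann cells; cellular ATP luminescence as a viability measure; plate controls were DMSO-treated cells for no effect and cell-free wells for full effect; nearly all actives have a fitted effect of over 70% in size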
In short: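 Concentration-effect curves come from CellTiter-Glo luminescence of S16 rat Schwann cells after 24 h compound exposure. Each reading was normalized to DMSO wells (0%) and wells without cells, and curves were ranked by r2 and response magnitude.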

[13] = S16 Schwann cell PMP22 intronic element firefly luciferase assay (AID 624032);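 also: plate controls were DMSO for no effect and PTC124 positive control mean for full effect; nearly all actives have a fitted effect of over 30% in size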
In short: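 Rat S16 Schwann cells stably carrying firefly luciferase driven by a PMP22 intronic element, in 10% FBS, treated 24 h at 37 C. ONE-Glo luminescence normalized to PTC124 control and DMSO (0%); curves classed by r2, magnitude and activity.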

[14] = S16 Schwann cell PMP22 intronic element beta-lactamase assay (AID 624044; calls by dose curve;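 also: 0% = DMSO and -100% = potassium clavulanate positive control; nearly all actives have a fitted effect of over 15% in size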); conditions: S16 rat Schwann cells, PMP22 element beta-lactamase FRET, 24 h; ratio activity, negative = inhibition: at 38.3 µM (top of the series)
In short: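 Rat S16 Schwann cells with beta-Lac driven by a PMP22 intronic element, compound-treated 24 h at 37 °C. LiveBLAzer FRET B/G read: 460 nm normalized to potassium clavulanate vs DMSO; 535 nm FRET as viability; concentration-effect curves classified.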

[15] = qHTS profiling for inhibitors of Plasmodium falciparum proliferation (AID 504749);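 also: 0% = DMSO vehicle and full inhibition = artemisinin control; nearly all actives have a fitted effect of over 60% in size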; conditions: P. falciparum in erythrocytes, SYBR Green DNA, 72 h, at 12.8 µM (top of the series)
In short: (§1)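 Readout was DNA-dye fluorescence from lysed cultures, ex 485/em 535 nm. Parasitized red cells had grown 72 h with compound; data scaled between 0.29 uM artemisinin and DMSO wells and corrected using vehicle-only plates.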

3D7 = assay: as above; conditions: P. falciparum in erythrocytes, SYBR Green DNA, 72 h; series mostly up to 28.7 µM
In short: as §1

AA1029 = assay: as above; conditions: P. falciparum in erythrocytes, SYBR Green DNA, 72 h; series mostly up to 28.7 µM
In short: as §1

AS120 = assay: as above; conditions: P. falciparum in erythrocytes, SYBR Green DNA, 72 h; series mostly up to 28.7 µM
In short: as §1

ATS189 = assay: as above; conditions: P. falciparum in erythrocytes, SYBR Green DNA, 72 h; series mostly up to 28.7 µM
In short: as §1

ATS95 = assay: as above; conditions: P. falciparum in erythrocytes, SYBR Green DNA, 72 h; series mostly up to 28.7 µM
In short: as §1

C2A = assay: as above; conditions: P. falciparum in erythrocytes, SYBR Green DNA, 72 h; series mostly up to 28.7 µM
In short: as §1

CP185 = assay: as above; conditions: P. falciparum in erythrocytes, SYBR Green DNA, 72 h; series mostly up to 28.7 µM
In short: as §1

CP191 = assay: as above; conditions: P. falciparum in erythrocytes, SYBR Green DNA, 72 h; series mostly up to 28.7 µM
In short: as §1

CP192 = assay: as above; conditions: P. falciparum in erythrocytes, SYBR Green DNA, 72 h; series mostly up to 28.7 µM
In short: as §1

CP194 = assay: as above; conditions: P. falciparum in erythrocytes, SYBR Green DNA, 72 h; series mostly up to 28.7 µM
In short: as §1

CP201 = assay: as above; conditions: P. falciparum in erythrocytes, SYBR Green DNA, 72 h; series mostly up to 28.7 µM
In short: as §1

CP203 = assay: as above; conditions: P. falciparum in erythrocytes, SYBR Green DNA, 72 h; series mostly up to 28.7 µM
In short: as §1

CP211 = assay: as above; conditions: P. falciparum in erythrocytes, SYBR Green DNA, 72 h; series mostly up to 28.7 µM
In short: as §1

CP215 = assay: as above; conditions: P. falciparum in erythrocytes, SYBR Green DNA, 72 h; series mostly up to 28.7 µM
In short: as §1

CP217 = assay: as above; conditions: P. falciparum in erythrocytes, SYBR Green DNA, 72 h; series mostly up to 28.7 µM
In short: as §1

CP237 = assay: as above; conditions: P. falciparum in erythrocytes, SYBR Green DNA, 72 h; series mostly up to 28.7 µM
In short: as §1

CP238 = assay: as above; conditions: P. falciparum in erythrocytes, SYBR Green DNA, 72 h; series mostly up to 28.7 µM
In short: as §1

CP247 = assay: as above; conditions: P. falciparum in erythrocytes, SYBR Green DNA, 72 h; series mostly up to 28.7 µM
In short: as §1

CP250 = assay: as above; conditions: P. falciparum in erythrocytes, SYBR Green DNA, 72 h; series mostly up to 28.7 µM
In short: as §1

Sequence of Glucocorticoid receptor (Homo sapiens) (P04150 whole entry, looked up, the tested form may be a part): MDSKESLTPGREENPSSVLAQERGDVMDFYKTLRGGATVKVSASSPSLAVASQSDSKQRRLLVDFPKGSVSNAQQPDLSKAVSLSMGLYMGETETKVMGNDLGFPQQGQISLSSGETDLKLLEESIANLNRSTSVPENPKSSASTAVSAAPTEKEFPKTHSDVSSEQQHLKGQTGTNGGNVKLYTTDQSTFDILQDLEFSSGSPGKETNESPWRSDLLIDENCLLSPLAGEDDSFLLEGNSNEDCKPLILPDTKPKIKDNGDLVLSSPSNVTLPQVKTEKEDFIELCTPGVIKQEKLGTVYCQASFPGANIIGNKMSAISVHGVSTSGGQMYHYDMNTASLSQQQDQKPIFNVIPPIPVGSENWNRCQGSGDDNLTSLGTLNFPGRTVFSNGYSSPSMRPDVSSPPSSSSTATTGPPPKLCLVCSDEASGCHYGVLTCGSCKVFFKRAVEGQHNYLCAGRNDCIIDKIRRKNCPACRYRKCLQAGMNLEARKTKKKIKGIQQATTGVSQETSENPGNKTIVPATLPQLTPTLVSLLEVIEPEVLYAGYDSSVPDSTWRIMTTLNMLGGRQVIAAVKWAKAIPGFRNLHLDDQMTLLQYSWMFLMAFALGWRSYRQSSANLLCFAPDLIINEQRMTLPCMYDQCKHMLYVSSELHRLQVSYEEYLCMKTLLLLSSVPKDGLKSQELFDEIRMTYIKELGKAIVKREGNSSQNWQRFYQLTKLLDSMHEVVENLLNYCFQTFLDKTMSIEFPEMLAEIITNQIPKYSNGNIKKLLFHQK
Sequence of 3',5'-cyclic-AMP phosphodiesterase 4B (Homo sapiens) (Q07343 whole entry, looked up): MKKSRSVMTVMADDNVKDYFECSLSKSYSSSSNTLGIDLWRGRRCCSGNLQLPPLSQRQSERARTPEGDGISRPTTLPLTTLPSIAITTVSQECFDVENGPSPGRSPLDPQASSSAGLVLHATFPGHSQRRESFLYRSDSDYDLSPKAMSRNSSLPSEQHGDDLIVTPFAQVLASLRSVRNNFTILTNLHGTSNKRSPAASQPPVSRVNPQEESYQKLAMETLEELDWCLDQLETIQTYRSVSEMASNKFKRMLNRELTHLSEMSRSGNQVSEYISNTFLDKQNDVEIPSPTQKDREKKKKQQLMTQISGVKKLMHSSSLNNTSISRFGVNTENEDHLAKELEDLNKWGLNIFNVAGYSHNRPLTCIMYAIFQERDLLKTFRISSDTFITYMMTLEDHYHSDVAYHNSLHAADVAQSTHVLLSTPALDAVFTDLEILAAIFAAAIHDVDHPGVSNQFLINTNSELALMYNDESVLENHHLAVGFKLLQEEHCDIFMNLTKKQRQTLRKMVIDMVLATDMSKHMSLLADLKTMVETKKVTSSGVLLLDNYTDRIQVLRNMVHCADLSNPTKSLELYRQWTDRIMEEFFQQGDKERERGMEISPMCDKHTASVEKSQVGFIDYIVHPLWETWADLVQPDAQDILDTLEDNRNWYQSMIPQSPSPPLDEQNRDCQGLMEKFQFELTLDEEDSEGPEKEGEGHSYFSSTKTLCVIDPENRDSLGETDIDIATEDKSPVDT
Sequence of Cytochrome P450 3A4 (Homo sapiens) (P08684 whole entry, looked up): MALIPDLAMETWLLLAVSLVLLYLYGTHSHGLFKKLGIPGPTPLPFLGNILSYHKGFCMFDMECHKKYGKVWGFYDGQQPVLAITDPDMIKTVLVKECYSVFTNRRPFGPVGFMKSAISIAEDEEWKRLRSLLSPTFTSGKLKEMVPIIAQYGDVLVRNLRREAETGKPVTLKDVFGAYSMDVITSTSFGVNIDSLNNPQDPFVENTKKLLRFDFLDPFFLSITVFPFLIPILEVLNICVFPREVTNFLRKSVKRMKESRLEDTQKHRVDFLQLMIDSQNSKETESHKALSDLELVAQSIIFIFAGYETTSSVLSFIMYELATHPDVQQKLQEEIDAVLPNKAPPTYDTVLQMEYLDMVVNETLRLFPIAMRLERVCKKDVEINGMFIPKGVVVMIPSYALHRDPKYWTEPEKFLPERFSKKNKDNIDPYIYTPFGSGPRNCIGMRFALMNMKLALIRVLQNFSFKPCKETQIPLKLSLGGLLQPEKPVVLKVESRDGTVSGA
Sequence of Ubiquitin carboxyl-terminal hydrolase 1 (Homo sapiens) (O94782 whole entry, looked up): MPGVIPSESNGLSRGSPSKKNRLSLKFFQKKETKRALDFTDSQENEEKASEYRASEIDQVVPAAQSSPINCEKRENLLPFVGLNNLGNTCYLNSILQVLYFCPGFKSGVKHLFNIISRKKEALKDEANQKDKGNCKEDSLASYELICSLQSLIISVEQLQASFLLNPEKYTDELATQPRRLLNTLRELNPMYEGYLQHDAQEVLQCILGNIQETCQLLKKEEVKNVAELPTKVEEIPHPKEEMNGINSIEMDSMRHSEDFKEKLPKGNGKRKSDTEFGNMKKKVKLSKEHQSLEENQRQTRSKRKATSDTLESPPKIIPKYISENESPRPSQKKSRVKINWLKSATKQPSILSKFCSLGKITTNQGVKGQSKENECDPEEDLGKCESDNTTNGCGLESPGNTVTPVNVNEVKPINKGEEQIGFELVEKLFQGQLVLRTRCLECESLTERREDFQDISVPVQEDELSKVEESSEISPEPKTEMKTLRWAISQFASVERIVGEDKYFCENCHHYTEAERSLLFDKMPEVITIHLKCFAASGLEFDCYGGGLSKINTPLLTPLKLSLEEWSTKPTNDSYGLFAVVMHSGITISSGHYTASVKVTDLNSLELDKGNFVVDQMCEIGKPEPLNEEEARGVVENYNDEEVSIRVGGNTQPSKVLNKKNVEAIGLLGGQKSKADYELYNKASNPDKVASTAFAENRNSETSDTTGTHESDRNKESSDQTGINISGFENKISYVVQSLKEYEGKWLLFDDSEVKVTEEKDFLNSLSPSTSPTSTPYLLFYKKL
Sequence of ATP-dependent 6-phosphofructokinase (Trypanosoma brucei brucei) (O15648 whole entry, looked up): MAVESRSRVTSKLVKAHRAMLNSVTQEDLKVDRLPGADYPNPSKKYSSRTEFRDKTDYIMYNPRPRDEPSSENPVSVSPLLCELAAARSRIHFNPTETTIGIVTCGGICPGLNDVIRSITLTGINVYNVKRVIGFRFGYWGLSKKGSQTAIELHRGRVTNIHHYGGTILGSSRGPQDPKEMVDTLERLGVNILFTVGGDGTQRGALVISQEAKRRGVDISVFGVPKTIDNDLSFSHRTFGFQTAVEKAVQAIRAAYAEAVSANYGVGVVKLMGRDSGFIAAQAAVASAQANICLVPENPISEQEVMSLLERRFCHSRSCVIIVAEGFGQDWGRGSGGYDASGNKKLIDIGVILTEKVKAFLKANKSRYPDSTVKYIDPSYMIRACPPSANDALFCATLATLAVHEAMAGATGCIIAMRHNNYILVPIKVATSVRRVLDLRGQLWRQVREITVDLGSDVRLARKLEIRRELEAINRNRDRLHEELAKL
Sequence of Luciferin 4-monooxygenase (Photinus pyralis) (P08659 whole entry, looked up): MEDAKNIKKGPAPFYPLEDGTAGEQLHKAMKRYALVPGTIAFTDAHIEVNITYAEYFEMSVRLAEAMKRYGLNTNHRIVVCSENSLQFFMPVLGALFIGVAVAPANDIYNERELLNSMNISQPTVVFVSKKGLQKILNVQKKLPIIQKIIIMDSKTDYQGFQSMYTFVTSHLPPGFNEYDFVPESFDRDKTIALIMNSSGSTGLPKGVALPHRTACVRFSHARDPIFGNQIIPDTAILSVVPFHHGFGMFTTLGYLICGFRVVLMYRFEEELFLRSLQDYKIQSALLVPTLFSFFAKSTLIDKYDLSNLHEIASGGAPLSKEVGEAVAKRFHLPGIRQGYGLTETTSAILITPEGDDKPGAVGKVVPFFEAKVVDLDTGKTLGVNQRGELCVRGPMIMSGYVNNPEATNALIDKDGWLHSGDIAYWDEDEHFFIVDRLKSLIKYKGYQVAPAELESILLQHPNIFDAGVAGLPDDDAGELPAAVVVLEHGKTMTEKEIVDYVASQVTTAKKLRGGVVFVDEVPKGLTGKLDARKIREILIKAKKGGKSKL

CCOC(=O)c1cncn1[C@@H](C)c1ccccc1
inactive: activity change, negative = inhibition [1] 9.06% | activity change, negative = inhibition [2] -21.8% | outcome [3] | Potency [4] > 20.6 µM | Potency [5] > 20.6 µM | outcome [6] | outcome [7] | Potency [8] | outcome [9] | Potency [10] | Potency [11] | Potency [12] | Potency [13] | Potency [14] | activity, negative = inhibition ([15]; parasite line A) -15.7% | activity, negative = inhibition ([15]; parasite line B) -15.4% | Potency (3D7) | Potency (AA1029) | Potency (AS120) | Potency (ATS189) | Potency (ATS95) | Potency (C2A) | Potency (CP185) | Potency (CP191) | Potency (CP192) | Potency (CP194) | Potency (CP201) | Potency (CP203) | Potency (CP211) | Potency (CP215) | Potency (CP217) | Potency (CP237) | Potency (CP238) | Potency (CP247) | Potency (CP250)
